IDE cell activ: human IDE activators in live cells, primary screen, fluorescence polarization, HEK cells, FAbeta-B substrate; AID 493087, 2011; FAbeta-B cleavage; 0% vehicle, 100% cell-free pure enzyme wells; Insulin-degrading enzyme (Homo sapiens), P14735; 340,000 compounds, 0.073% hits; activation, % at 5.96 µM;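 active means activation above the mean of all tested compounds plus 3 SD, set per screening campaign, cut at about 17% in these data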
TLR4-MyD88 BLA: inhibitors of TLR4-MyD88 association in cells, primary screen, cell-based, HeLa CL3-4, BLA complementation, FRET ratio. HeLa CL3-4 TLR4/MyD88 BLA complementation. inhibition, % at 8.4 µM. 200,000 compounds, 0.18% hits. AID 861, 2007; in the data active means inhibition above about 25%
IDE cell inh: human IDE inhibitors in live cells, primary screen, fluorescence polarization, HEK cells, FAbetaB substrate; Insulin-degrading enzyme (Homo sapiens), P14735; FAbetaB cleavage; inhibition, % at 5.59 µM; 320,000 compounds, 0.41% hits; AID 434962, 2010;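 active means percent inhibition above the average of all tested compounds plus 3 SD, set per screening campaign, cut at about 16% in these data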;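 further: IDE supplied by intact live HEK cells; FP after avidin binding of uncleaved biotin substrate so inhibition keeps polarization high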
NOD2-RIPK2 inh: NOD2-RIPK2 binding disruptors in cells, primary screen, fluorescence, CHO cells, BLA complementation; CCF4 ratio; inhibition, % at 4.98 µM; Receptor-interacting serine/threonine-protein kinase 2 (Homo sapiens), O43353; 360,000 compounds, 0.38% hits; AID 624267, 2012; in the data active means inhibition above about 21%
Target sequence (O43353 whole entry, looked up): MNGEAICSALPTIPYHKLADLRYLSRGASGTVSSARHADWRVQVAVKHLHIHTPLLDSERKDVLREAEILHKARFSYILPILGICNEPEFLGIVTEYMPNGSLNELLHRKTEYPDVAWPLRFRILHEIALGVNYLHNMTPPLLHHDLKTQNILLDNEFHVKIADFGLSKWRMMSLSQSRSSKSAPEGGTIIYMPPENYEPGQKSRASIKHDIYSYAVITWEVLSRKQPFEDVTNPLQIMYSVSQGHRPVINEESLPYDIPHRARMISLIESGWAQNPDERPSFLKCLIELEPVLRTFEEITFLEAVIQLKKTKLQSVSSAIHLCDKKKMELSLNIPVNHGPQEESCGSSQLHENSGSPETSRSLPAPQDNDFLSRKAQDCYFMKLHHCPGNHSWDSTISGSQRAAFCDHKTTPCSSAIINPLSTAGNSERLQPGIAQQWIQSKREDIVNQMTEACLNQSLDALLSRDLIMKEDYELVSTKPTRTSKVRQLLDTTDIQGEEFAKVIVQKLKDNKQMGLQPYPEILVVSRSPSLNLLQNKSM
TLR9-MyD88 block: inhibitors of TLR9-MyD88 association in cells, primary screen, cell-based, CHO, BLA complementation, fluorescence; AID 504734, 2011; 340,000 compounds, 0.21% hits; inhibition, % at 4.98 µM; CCF4 FRET ratio;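 active means inhibition above the mean over all tested compounds plus 3 SD, cut at about 21% in these data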
Hits are given with their value; – = inactive; · = not tested or not shown. Compounds with a hit are over-represented: about 0.87% of the library has one in this group of screens.

SMILES	IDE cell activ	TLR4-MyD88 BLA	IDE cell inh	NOD2-RIPK2 inh	TLR9-MyD88 block
CCOc1ccccc1N1CC(C(=O)Nc2cccc(S(=O)(=O)N3CCCCC3)c2)CC1=O (configuration not stated)	–	–	–	–	–
COc1ccc(NC(=O)CN(C)CC(=O)Nc2ccc3c(c2)CCC3)cc1	–	–	–	–	–
Cc1cc(=O)[nH]c(N/N=C/c2cccc(Br)c2)n1	–	·	–	–	–
CCCc1nc2ccc(Cl)cn2c1Cc1ccccc1OC	·	·	·	–	·
CC(C)CN(C(=O)COC(=O)c1cncc(Br)c1)c1c(N)n(Cc2ccccc2)c(=O)[nH]c1=O	–	·	–	–	–
CC(=O)Nc1ccc(N2S(=O)(=O)c3ccccc3S2(=O)=O)cc1	20.3	–	–	–	–
COc1cccc(C2C=C(c3cccs3)Nc3ncnn32)c1OC (configuration not stated)	–	–	–	48.4	44.6
CCc1ccc(-c2nc(CS(=O)CC(=O)O)c(C)o2)cc1 (configuration not stated)	18	·	–	–	–
COC(=O)c1c(C)[nH]c(C(=O)C(C)OC(=O)c2c(C)noc2C)c1C (configuration not stated)	–	·	–	–	–
COc1ccc(C(=O)N/C(=C\c2cccs2)C(=O)N2CCN(C)CC2)cc1OC	–	·	–	–	–
Cc1ccc(/C=C2\SC(N3CCCC3)=NC2=O)cc1	·	–	–	·	·
Cc1cccc(NC(=O)CN2C(=O)CCS(=O)(=O)c3ccccc32)c1C	–	·	–	–	–
CC(OC(=O)c1ccc(Cl)nc1)C(=O)NC1(C#N)CCCCC1 (configuration not stated)	17.9	·	–	–	–
CN(C)C(=O)CSc1n[nH]c(=O)n1CCc1ccccc1	–	·	–	–	–
Cc1ccc(NC(=S)N2CCC(NC(=O)c3ccco3)CC2)cc1C	–	·	–	–	–
COc1cc(/C=C2/SC(=S)N(Cc3ccccc3)C2=O)cc(Cl)c1O	–	·	86	–	–
CCCCN(C)C1=CC2=CC(=C(C#N)C#N)CCC2CC1 (configuration not stated)	46	–	–	–	–
COc1ccc(Cn2c(SCc3ccccc3C)nc3cc(OC)c(OC)cc3c2=N)cc1	22.1	–	–	–	–
CCCC1=NN2C(=N)/C(=C\c3ccc(SCc4ccco4)o3)C(=O)N=C2S1	–	–	18	–	–
Cc1ccccc1NC(=O)C(NC1CCCCC1)C(C)C (configuration not stated)	–	–	–	–	–
CCCC(=O)N1CCN(c2ccc(NC(=O)c3ccc([N+](=O)[O-])o3)cc2Cl)CC1	–	–	·	26.6	–
COc1ccc(CNC(=O)[C@@H]2CC=C[C@@H]3CCN(Cc4ccc(Cl)c(Cl)c4)C(=O)[C@@H]32)cc1	–	·	–	–	–
Oc1ccc(Cl)cc1C=Nc1ccccc1Br	–	–	–	–	–
COc1ccc(/C=N/Nc2ncnc3c2[nH]c2ccc(C)cc23)c(OC)c1OC	·	·	39.0	–	·
CCCc1cc(=O)[nH]c(-n2[nH]c3c(c2=O)CCCC3)n1	–	–	19	–	–
SMILES	IDE cell activ	TLR4-MyD88 BLA	IDE cell inh	NOD2-RIPK2 inh	TLR9-MyD88 block
COc1cc(CNc2ncnc3c2[nH]c2ccc(C)cc23)cc(OC)c1	–	·	55.5	–	–
CC(C)C(=O)N1CCN(c2ccccc2NC(=O)c2cccc3ccccc23)CC1	–	·	–	–	–
CC(=NNc1nc2ccccc2s1)c1ncccn1	–	·	·	–	–
O=C(Nc1cc(S(=O)(=O)N2CCOCC2)ccc1N1CCOCC1)c1ccccc1F	20	·	–	–	–
COC(=O)[C@@]12C[C@@H](CC(=O)NCc3cccs3)C(=O)N(Cc3cccc4ccccc34)C1=CCC(C)(C)C2	·	·	·	–	·
S=c1[nH]cnc2sc(-c3ccccc3)cc12	–	–	19	–	–
CC1=C(C)/C(=N\OS(=O)(=O)c2ccccc2)C=CC1=O	–	–	–	76	–
O=C(Nc1cccc(-n2cnnn2)c1)c1cc(Cl)nc(Cl)c1	–	·	–	–	–
CCN1CCN(Cc2ccc(NC(=O)c3ccc(C)c(NC(=O)c4cncc(-c5cccs5)c4)c3)cc2C(F)(F)F)CC1	–	·	·	29	–
Cc1nc(N2CCN(C)CC2)c2sc(=S)n(-c3ccccc3)c2n1	–	–	–	–	–
COc1ccc(C2C=C(c3ccc(Br)s3)Nc3ncnn32)cc1OC (configuration not stated)	·	–	38.7	·	·
COc1cc(-c2cc(=O)c3c(O)cc(O)cc3o2)ccc1O	·	–	–	–	·
c1ccc(Nc2ccc3c4c(cccc24)CC3)cc1	–	–	–	–	–
COc1ccc(OCCNc2cc(N3CCOCC3)ccc2[N+](=O)[O-])cc1	20.4	–	–	–	–
Cc1cc(N2C(=O)C=CC2=O)c([N+](=O)[O-])cc1C	–	–	–	21.9	–
CCOC(=O)N1CCN(c2nc(-c3ccc(F)cc3)cs2)CC1	–	–	16.8	–	–
O=[N+]([O-])c1ccc(S(=O)(=O)c2cccc(C(F)(F)F)c2)nc1	–	·	–	78.7	–
CNC[C@H](CC1CCCCC1)NC[C@H](Cc1ccccc1)NCCC12CC3CC(CC(C3)C1)C2	35	·	–	–	–
O=c1cc(-c2ccccc2)nc2c(-c3ccccc3)c(C(F)(F)F)[nH]n12	·	·	–	–	·
NS(=O)(=O)c1ccc(-c2ccc(/C=C3\SC(=S)N(C4CCS(=O)(=O)C4)C3=O)o2)cc1 (configuration not stated)	–	·	19.7	–	–
CCOC(=O)c1c(-c2ccc(C)o2)csc1NC(=O)CSc1nncs1	–	–	–	22.4	–

Screens: PubChem, The Scripps Research Institute Molecular Screening Center
